Data published in PubChem BioAssay AID1159580 (chemical genetic matrix, 2015).
Where “and” joins values, the source holds several entries; their conditions need not be identical. Equal entries are not always repeated. Hit rate of the full screen: of about 5,500 compounds, about 2,000 (36%) were called active. Roughly 18% stayed inconclusive and do not appear here. No stated cut-off is given here; in the data, active means normalized growth mostly below about 0.91 (no sharp cut-off); inconclusive means no clear call, values can overlap the other calls; inactive means mostly above about 0.92. The list shows a part of the results.

Test: chemical genetic growth profiling, strain panel (AID 1159580);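 further: tested at 20 µM; growth read once vehicle control cultures reached saturation at 30 °C; 1 = growth at the plate median or of vehicle wells; lower values mean less growth of the strain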
Details: growth OD

Measured: normalized growth

Cc1nc2ccccn2c(=O)c1CCN1CCC(C(=O)c2ccc(F)cc2)CC1
inactive: S. cerevisiae deletion strains, locus YJR075W, strain HOC1, hits give low values 0.974 and 1.01 | S. cerevisiae deletion strains, locus YKL009W, strain mrt4, hits give low values 1.01 | S. cerevisiae deletion strains, locus YKL068W, hits give low values 1 | S. cerevisiae deletion strains, locus YKL085W, strain MDH1 (second series), hits give low values 1.03 | S. cerevisiae deletion strains, locus YKL085W, strain MDH1, hits give low values 1.03 | S. cerevisiae deletion strains, locus YKL160W, strain elf1, hits give low values 0.991 | S. cerevisiae deletion strains, locus YKL190W, strain CNB1, hits give low values 1.02 | S. cerevisiae deletion strains, locus YKR001C, strain vps1, hits give low values 0.995 | S. cerevisiae deletion strains, locus YKR026C, strain gcn3, hits give low values 0.98 | S. cerevisiae deletion strains, locus YKR091W, strain srl3, hits give low values 0.994 | S. cerevisiae deletion strains, locus YLL001W, strain dnm1, hits give low values 0.997 | S. cerevisiae deletion strains, locus YLL026W, hits give low values 0.989 | S. cerevisiae deletion strains, locus YLL041C, strain sdh2, hits give low values 0.991 | S. cerevisiae deletion strains, locus YLR027C, strain aat2, hits give low values 1 | S. cerevisiae deletion strains, locus YLR039C, strain RIC1, hits give low values 1.03 | S. cerevisiae deletion strains, locus YLR058C, strain SHM2, hits give low values 1.02 | S. cerevisiae deletion strains, locus YLR102C, strain apc9, hits give low values 0.993 | S. cerevisiae deletion strains, locus YLR113W, strain HOG1, hits give low values 1.01 | S. cerevisiae deletion strains, locus YLR221C, strain rsa3, hits give low values 1 | S. cerevisiae deletion strains, locus YLR258W, strain gsy2, hits give low values 0.986 | S. cerevisiae deletion strains, locus YLR262C, strain YPT6 (second series), hits give low values 0.954 | S. cerevisiae deletion strains, locus YLR262C, strain YPT6, hits give low values 1.05 | S. cerevisiae deletion strains, locus YLR268W, strain sec22, hits give low values 0.995 | S. cerevisiae deletion strains, locus YLR320W, strain mms22, hits give low values 1 | S. cerevisiae deletion strains, locus YLR330W, strain CHS5, hits give low values 1.02 | S. cerevisiae deletion strains, locus YLR342W, strain FKS1 (second series), hits give low values 0.988 | S. cerevisiae deletion strains, locus YLR342W, strain FKS1, hits give low values 0.988 | S. cerevisiae deletion strains, locus YLR357W, strain rsc2, hits give low values 0.924 | S. cerevisiae deletion strains, locus YLR370C, strain arc18, hits give low values 0.991 | S. cerevisiae deletion strains, locus YLR371W, strain rom2, hits give low values 0.989 | S. cerevisiae deletion strains, locus YLR384C, strain iki3, hits give low values 0.985 | S. cerevisiae deletion strains, locus YLR418C, strain cdc73, hits give low values 1.01 | S. cerevisiae deletion strains, locus YML016C, strain PPZ1, hits give low values 1.02 | S. cerevisiae deletion strains, locus YML032C, strain rad52, hits give low values 0.985 | S. cerevisiae deletion strains, locus YML120C, strain ndi1, hits give low values 1 | S. cerevisiae deletion strains, locus YML124C, strain tub3, hits give low values 0.995 | S. cerevisiae deletion strains, locus YMR058W, strain fet3, hits give low values 1 | S. cerevisiae deletion strains, locus YMR078C, strain ctf18, hits give low values 0.994 | S. cerevisiae deletion strains, locus YMR125W, strain sto1, hits give low values 0.962 | S. cerevisiae deletion strains, locus YMR129W, hits give low values 0.998 | S. cerevisiae deletion strains, locus YMR205C, strain PFK2, hits give low values 0.985 | S. cerevisiae deletion strains, locus YMR223W, strain ubp8, hits give low values 0.966 | S. cerevisiae deletion strains, locus YMR231W, strain pep5, hits give low values 0.977 | S. cerevisiae deletion strains, locus YMR307W, strain GAS1, hits give low values 1.01 and 1 | S. cerevisiae deletion strains, locus YNL067W, strain RPL9B, hits give low values 1.04 | S. cerevisiae deletion strains, locus YNL071W, strain lat1, hits give low values 0.993 | S. cerevisiae deletion strains, locus YNL128W, strain TEP1, hits give low values 1.02 and 1.01 | S. cerevisiae deletion strains, locus YNL153C, strain GIM3, hits give low values 1.06 | S. cerevisiae deletion strains, locus YNL175C, strain NOP13, hits give low values 1.01 | S. cerevisiae deletion strains, locus YNL183C, strain NPR1, hits give low values 0.979 | S. cerevisiae deletion strains, locus YNL197C, strain WHI3, hits give low values 1.03 | S. cerevisiae deletion strains, locus YNL209W, strain ssb2, hits give low values 0.994 | S. cerevisiae deletion strains, locus YNL224C, strain SQS1, hits give low values 1.01 | S. cerevisiae deletion strains, locus YNL233W, strain BNI4, hits give low values 1.03 | S. cerevisiae deletion strains, locus YNL248C, strain rpa49, hits give low values 0.979 | S. cerevisiae deletion strains, locus YNL250W, strain rad50, hits give low values 0.999 | S. cerevisiae deletion strains, locus YNL271C, strain bni1, hits give low values 0.977 | S. cerevisiae deletion strains, locus YNL298W, strain CLA4, hits give low values 0.987 | S. cerevisiae deletion strains, locus YNL307C, strain MCK1, hits give low values 0.987 | S. cerevisiae deletion strains, locus YNL322C, strain KRE1 (second series), hits give low values 0.966 | S. cerevisiae deletion strains, locus YNL322C, strain KRE1, hits give low values 1.02 and 1.01 | S. cerevisiae deletion strains, locus YNR049C, strain mso1, hits give low values 0.995 | S. cerevisiae deletion strains, locus YNR052C, strain pop2, hits give low values 0.974 | S. cerevisiae deletion strains, locus YOL006C, strain TOP1, hits give low values 1.09 | S. cerevisiae deletion strains, locus YOL012C, strain htz1 1.02 | S. cerevisiae deletion strains, locus YOL147C, strain pex11, hits give low values 0.997 | S. cerevisiae deletion strains, locus YOR001W, strain rrp6, hits give low values 1.01 | S. cerevisiae deletion strains, locus YOR061W, strain CKA2, hits give low values 1.02 | S. cerevisiae deletion strains, locus YOR069W, strain VPS5, hits give low values 1.02 | S. cerevisiae deletion strains, locus YOR070C, strain gyp1, hits give low values 0.988 | S. cerevisiae deletion strains, locus YOR080W, strain dia2, hits give low values 0.981 | S. cerevisiae deletion strains, locus YOR083W, strain WHI5 (second series), hits give low values 1.02 | S. cerevisiae deletion strains, locus YOR083W, strain WHI5, hits give low values 0.946 | S. cerevisiae deletion strains, locus YOR106W, strain vam3, hits give low values 0.994 | S. cerevisiae deletion strains, locus YOR136W, strain idh2, hits give low values 0.996 | S. cerevisiae deletion strains, locus YOR144C, strain elg1, hits give low values 0.997 | S. cerevisiae deletion strains, locus YOR184W, strain ser1, hits give low values 0.988 | S. cerevisiae deletion strains, locus YOR231W, strain MKK1, hits give low values 1.04 | S. cerevisiae deletion strains, locus YOR265W, strain rbl2, hits give low values 0.989 | S. cerevisiae deletion strains, locus YOR270C, strain vph1, hits give low values 1.01 | S. cerevisiae deletion strains, locus YOR290C, strain snf2, hits give low values 0.989 | S. cerevisiae deletion strains, locus YOR316C, strain cot1, hits give low values 0.999 | S. cerevisiae deletion strains, locus YPL051W, strain arl3, hits give low values 0.987 | S. cerevisiae deletion strains, locus YPL055C, strain LGE1, hits give low values 1.09 | S. cerevisiae deletion strains, locus YPL078C, strain atp4, hits give low values 0.989 | S. cerevisiae deletion strains, locus YPL106C, strain sse1, hits give low values 0.963 | S. cerevisiae deletion strains, locus YPL240C, strain hsp82, hits give low values 0.983 | S. cerevisiae deletion strains, locus YPL241C, strain CIN2, hits give low values 1.02 | S. cerevisiae deletion strains, locus YPL256C, strain CLN2, hits give low values 1.05 | S. cerevisiae deletion strains, locus YPR119W, strain clb2, hits give low values 1 | S. cerevisiae deletion strains, locus YPR141C, strain kar3, hits give low values 1 | S. cerevisiae deletion strains, locus YPR163C, strain tif3, hits give low values 0.992 | S. cerevisiae deletion strains, locus YPR167C, strain met16, hits give low values 0.991 | S. cerevisiae deletion strains, strain wtn01, hits give low values 1.02 | S. cerevisiae strains, strain wild type, hits give low values 1.01
